Source: PubChem (National Center for Advancing Translational Sciences (NCATS))
LmPK inhibitor: LmPK (Leishmania mexicana) enzyme inhibition. purified LmPK, Kinase-Glo ATP luminescence, 1 h. Potency, µM (series often up to 57.5 µM), without a hit: at the top dose activity change, negative = inhibition, hits mostly inhibitors. 290,000 tested, 0.37% active. AID 1721; further: potency means the concentration at half of the fitted maximal effect; on the % scale 0 is the no-effect control and ±100 the full control effect
Target sequence (Q27686 whole entry, looked up): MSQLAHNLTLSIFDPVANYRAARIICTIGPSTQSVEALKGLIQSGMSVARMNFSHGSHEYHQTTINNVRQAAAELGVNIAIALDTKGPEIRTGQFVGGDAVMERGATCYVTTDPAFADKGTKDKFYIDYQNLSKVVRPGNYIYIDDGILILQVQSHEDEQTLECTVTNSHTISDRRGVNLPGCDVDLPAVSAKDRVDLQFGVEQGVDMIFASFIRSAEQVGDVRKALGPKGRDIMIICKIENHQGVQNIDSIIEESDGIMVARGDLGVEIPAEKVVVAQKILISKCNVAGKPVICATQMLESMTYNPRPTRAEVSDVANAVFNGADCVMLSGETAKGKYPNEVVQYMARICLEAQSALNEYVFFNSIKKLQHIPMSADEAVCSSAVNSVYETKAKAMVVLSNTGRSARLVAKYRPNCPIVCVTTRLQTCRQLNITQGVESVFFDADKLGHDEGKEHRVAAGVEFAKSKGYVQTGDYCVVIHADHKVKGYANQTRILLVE
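In 50 mM imidazole pH 7.2 with 7 mM MgCl2, LmPK (0.1 nM) turned over PEP (0.5 mM) and ADP (0.1 mM) for 1 h at room temperature. Luciferase read-out of ATP.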
Shiga toxin inh: Shiga toxin inhibition | Vero cells, Shiga toxin protein synthesis inhibition reporter | inhibition, % at 38.7 µM | 290,000 tested, 9.2% active | AID 2315; in the data active means inhibition mostly above about 28%, no sharp cut-off; inactive means mostly below about 43%; further: 0% is about no effect
FBPA Giardia inh: inhibitors of Giardia lamblia fructose-1,6-bisphosphate aldolase. A8B2U2. purified Giardia FBPA. Potency, µM (doses to about 59.6 µM), for inactives: top-dose activity, negative = inhibition, actives largely listed as inhibitors. 290,000 tested, 0.71% active; further: potency means the concentration at half of the fitted maximal effect; on the % scale 0 is the no-effect control and ±100 the full control effect; nearly all actives have a fitted effect of over 55% in size
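40 nM FBPA preincubated 10 min at RT with compound (up to 57.5 uM final), then substrate plus GAPDH/TPI/NAD/arsenate coupling and diaphorase/resazurin added. Fluorescence read after 20 min at RT, 525/598 nm.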
Cycloheximide cs: counter-screen hit for Shiga toxin inhibitors, cycloheximide; cell reporter, cycloheximide protein synthesis inhibition counterscreen; max response, %; 300,000 tested, 12% active; in the data active means max response mostly above about 13%, no sharp cut-off; inactive means mostly below about 14%; further: read at 38.3 µM for the half of the compounds with a filed dose; 0% is about no effect
NS1 function inh: blocks influenza NS1 protein function | 270,000 tested, 0.4% active | Potency, µM (doses to about 46.1 µM), for inactives: at the highest dose activity, positive = more growth; calls by dose curve; further: potency means the concentration at half of the fitted maximal effect; actives are rising curves; nearly all actives have a fitted effect of over 50% in size
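Read-out: OD600 growth recovery of NS1-expressing budding yeast. Cells grown overnight at 30C in -URA glucose medium, washed, resuspended and diluted 1:100 in 2% galactose assay medium, pH 6.0. Same strain lacking NS1 served as positive control.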
Starred values were filed as active, the others as inactive; i = inactive; ? = inconclusive; / = no result shown; + = active, no number; [ ] = remark or other dose. Compounds with a hit are over-represented: about 14% of the library has one in this group of screens. Unless noted, the call rests on the fitted dose curve; in most records, active means well fitted curve in the direction sought with a large enough effect; inconclusive means small, poorly fitted or top-dose-only effect, or another doubt; inactive means no such curve, though single readings can be large; an effect the other way counts as inactive or inconclusive.

SMILES | LmPK inhibitor | Shiga toxin inh | FBPA Giardia inh | Cycloheximide cs | NS1 function inh
CCCc1c(OCCCOc2ccc(OCC(=O)O)cc2)ccc(C(C)=O)c1O | / | / | 12% | / | -38%
Cc1ccc(/C=C2\SC(N3CCCC3)=NC2=O)cc1 | -1% | 28 | 4% | 7 | -39%
CCCCc1c(C)c2ccc(OCC(C)=O)cc2oc1=O | 4% | 100* | -2% | 30* | -73%
COc1ccc(Nc2nc(-c3ccc4c(c3)NC(=O)CO4)cs2)cc1 | 5% | 128* | -22% | 27* | /
COc1ccc(C(=O)Nc2ccccc2C(=O)N/N=C/c2cccc3ccccc23)cc1 | -8% | 119* | -1% | 31* | 3%
CCN(CC)S(=O)(=O)c1cccc(C(=O)OCC(=O)Nc2ccc3c(c2)c2ccccc2n3CC)c1 | 0% | 15 | -2% | -4 | 15%
COCCNC(=O)C(=O)Nc1ccc(Cl)cc1C | 2% | 54* | 4% | 32* | /
O=C(Nc1ccc2c(c1)OCO2)C1CCCN(S(=O)(=O)c2cccs2)C1 (stereo unspecified) | 1% | 0 | -2% | 2 | 2%
O=C(CSc1ncccn1)NCc1ccccc1 | -1% | 54 | 2% | 18* | 5%
CCC(C)C(=O)Nc1nc(C)c(-c2csc(Nc3ccccc3OC)n2)s1 (stereo unspecified) | 2% | -14 | -8% | -4 | 20%
Cc1ccc(N[C@H](c2ccccc2)c2ccc3cccnc3c2O)cc1 | / | / | / | / | 1%
Cc1nc2ccc([N+](=O)[O-])cc2[nH]1 | -1% | -2 | -1% | 9 | /
CN(CC(=O)Nc1ccc2c(c1)OCCO2)S(=O)(=O)c1ccc(F)cc1 | 1% | 117* | 11% | 27* | 2%
COc1cc(NCc2ccc3nc(N)nc(N)c3c2C)cc(OC)c1OC | / | -2 | 5.6µM* | 0 | /
O=C(N/N=C/c1ccccc1C(F)(F)F)c1ccc2nc[nH]c2c1 | -2% | 29* | 6% | 49* | 18%
COc1cc(NC(=S)NC(=O)c2cccs2)ccc1NC(=O)C(C)C | -7% | 56* | ? | 23* | 8%
CCOC(=O)c1c(NC(=O)c2ccoc2C)sc(C)c1C | -3% | -7 | 0% | -2 | -11%
Cc1ccc(OCC(=O)NCCO)c(Br)c1 | 5% | 29 | 3% | 31* | -1%
Cc1ccc(NC(=S)N2CCC(c3ccccc3)C2)c(Cl)c1 (stereo unspecified) | -2% | 72* | 1% | 19 | /
CCOc1ccc(-c2cc(C(=O)NN=C3CCN(C)CC3)[nH]n2)cc1 | 6% | 60* | 2% | 25* | /
COC(=O)c1ccc(NC(=O)c2ccc(NC(=O)c3ccco3)cc2)cc1 | -5% | -14 | / | -2 | 7%
Cc1ccc(NC(=S)/C(=C(\[O-])c2ccc(F)cc2)[n+]2ccccc2)cc1 | -3% | 36 | -13% | 21* | /
O=c1cc(-c2cccc(O)c2)oc2ccc(O)cc12 | / | / | 6% | / | /
Cc1c(Cl)c([N+](=O)[O-])nn1CC(=O)N1CCCc2ccccc21 | 3% | -2 | 0% | 25* | 15%
O=C(NNC(=O)c1cc2cc(OC(F)(F)F)ccc2[nH]1)c1ccc(Cl)cc1 | 10% | -13 | 4% | -2 | -1%
SMILES | LmPK inhibitor | Shiga toxin inh | FBPA Giardia inh | Cycloheximide cs | NS1 function inh
O=C(O)c1cc(N(Cc2ccccc2O)Cc2ccccc2O)ccc1O | / | -2 | ? | 12 | /
CC[C@H](C)[C@H](NC(=O)[C@H](CC(C)C)NC(=O)[C@H](CO)NC(=O)[C@H](CCC(=O)O)NC(=O)[C@H](CC(C)C)NC(=O)[C@H](Cc1ccc(O)cc1)NC(=O)[C@H](CCCCN)NC(=O)[C@H](CCCCN)NC(=O)[C@H](C)NC(=O)[C@H](CO)NC(=O)[C@H](CC(C)C)NC(=O)[C@H](CCC(N)=O)NC(=O)CNC(=O)[C@H](CC(C)C)NC(=O)[C@H](CC(C)C)NC(=O)[C@H](CCCNC(=N)N)NC(=O)[C@H](CO)NC(=O)[C@H](Cc1ccccc1)NC(=O)[C@H](CC(=O)O)NC(=O)[C@H](CO)NC(=O)[C@@H](NC(=O)[C@H](Cc1ccccc1)NC(=O)[C@@H](NC(=O)CNC(=O)[C@H](CC(=O)O)NC(=O)[C@H](C)NC(=O)[C@@H](N)Cc1cnc[nH]1)C(C)C)[C@@H](C)O)C(N)=O | / | -7 | 5% | -9 | /
CCCN1C2CCCC1CC(NC(=O)c1ccc(C(C)(C)C)cc1)C2 (stereo unspecified) | 6% | 81 | -11% | 13* | -4%
N/C(=N\OC(=O)Nc1ccc(Cl)cc1)c1ncc(C(F)(F)F)cc1Cl | 7% | -3 | -2% | 9 | -7%
O=C(NC1CCCCCC1)c1cc2c(=O)n3ccccc3nc2s1 | -2% | 75* | 10% | 29* | -8%
ClC(=C\c1ccccc1)/C=N/N1CCN(c2ccccn2)CC1 | 1% | 53* | 0% | 33* | 8%
CCCCc1ccc(NC(=O)NCc2ccccn2)cc1 | -7% | 48 | -7% | 15* | 7%
COc1cccc(-c2nc(CS(=O)(=O)CC(=O)Nc3ccccc3Br)c(C)o2)c1 | -2% | -10 | -1% | 9 | -6%
CC1C(=O)NN=C1C(=O)N/N=C/c1cccs1 (stereo unspecified) | ? | 86* | -19% | 19* | /
CC(CO)(CO)N=Cc1cc(I)cc(I)c1O | / | / | / | / | -53%
CCOC(=O)CN1C=C(c2ccc3ccccc3n2)C(C[N+](=O)[O-])c2ccccc21 (stereo unspecified) | 5% | 22 | ? | 11* | 1%
O=C(O)CC/C(=N\NC(=O)c1ccncc1)c1ccccc1 | -1% | / | -2% | 5 | 0%
COCCn1c(C)cc(C(=O)COC(=O)c2ccc([N+](=O)[O-])o2)c1C | -1% | 123* | -28% | 46* | /
O=C(Nc1cccc(C(=O)O)c1)/C(=C\c1ccccc1Cl)NC(=O)c1ccco1 | 0% | 26 | / | -6 | -6%
Cc1ccc(-c2nc3ncccc3o2)cc1NC(=O)c1sc2ccccc2c1Cl | 2% | 10 | -1% | -3 | 3%
COc1ccc2c(Cl)c(C(N)=O)sc2c1 | -6% | 10 | -9% | 20* | -5%
CCCOc1ccc(-c2c(=O)n(O)c3ccccc3[n+]2[O-])cc1 | 6% | / | -20% | 29* | -63%
Cc1cc(C(=O)Cn2nnc3ccccc3c2=O)c(C)n1Cc1cccs1 | -1% | 52 | 1% | 37* | 0%
CC(=O)NCCc1nc2ccccc2n1Cc1cccc(C)c1 | -1% | 4 | 2% | 1 | 2%
Cc1cc(F)c(Nc2ncnc3cc(OCc4ccccc4)ccc23)cc1O | / | 17 | -6% | 4 | /
CC(=O)c1sc(NC(=O)c2cnc(Cl)c(Cl)c2)nc1C | 2% | 84* | ? | 14* | -14%
CC(C)(C)c1ccc(C(=O)Nc2ccccc2C(=O)NCCN2CCOCC2)cc1 | 13% | 35 | 0% | 13* | -16%
CCOC(=O)c1c(CC(C)C)csc1NC(=O)c1ccccc1C(=O)O | 2% | 20 | ? | 1 | 18%
COc1ccc(OCCCn2c(=O)oc3ccccc32)cc1 | 0% | -6 | 0% | 19* | -4%
CC1(C)CC(NC(=O)c2cc(COc3cccc(C(F)(F)F)c3)on2)CCO1 (stereo unspecified) | 0% | 48* | 12% | 29* | -7%
SMILES | LmPK inhibitor | Shiga toxin inh | FBPA Giardia inh | Cycloheximide cs | NS1 function inh
COc1cccc2c1[C@H](CO)N1[C@H](C#N)[C@@H]3C[C@H](C(=O)O)[C@@H]([C@@H]1C2)N3C | / | / | / | / | 0%
O=C(NNC(=O)c1ccccc1[N+](=O)[O-])c1ccccc1[N+](=O)[O-] | 7% | -10 | -6% | 1 | 1%
CCCCc1nc2cc(C(=O)N3CCCC3)ccc2o1 | -8% | 68* | / | 31* | -6%
COc1ccc(C(=O)N/N=C/C(C)c2ccccc2)cc1OC (stereo unspecified) | 1% | 27 | 1% | 9 | 7%
CCCn1c(-c2ccc(F)cc2)nc2c(NCCCN(CCO)CCO)nc(C)nc21 | / | / | -6% | / | /
Cc1ccc2nc(NCCc3ccccc3)c3nncn3c2c1 | 1% | 27 | 4% | 11 | -4%
Cc1ccc(SCC(=O)c2ccc(CC(=O)O)s2)cc1 | 7% | 24 | 17% | 20* | 7%
